Compound activity deposited in PubChem by National Center for Advancing Translational Sciences (NCATS).
The list is not random: actives were taken first. Their share in the collection is about 19%.
HT1080NT lethal: kills 2HG-producing HT-1080-NT fibrosarcoma cells; HT-1080-NT fibrosarcoma viability, CellTiter-Glo ATP luminescence, 48 h; Potency, µM (titrated, usually from 46.1 µM), usual class: cytotoxic; hit rate 1.6% among 360,000; AID 686970;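 also: NT is the 2HG producing partner of a matched IDH1 knockdown line; nearly all actives have a fitted effect of over 55% in size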
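A 48-hour cytotoxicity screen used HT-1080-NT cells plated 2 hours before compound delivery. ATP-based CellTiter-Glo luminescence measured viability, normalized to DMSO and no-cell controls.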
IL-1B inflam inh: inhibitors of inflammasome signaling (IL-1 beta secretion). THP-1 LPS/ATP IL-1B secretion, AlphaLISA, 16 h; stronger effect = lower value. hit rate 4.7% among 360,000. activity change, % at 57.5 µM. AID 743279; in the data active = activity change below about -50%; inconclusive = mostly about -30% to -49%
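Secreted IL-1B measured by AlphaLISA bead assay after 16 h compound exposure of THP-1 cells; compounds (final up to 57.5 uM) added 1 h before LPS (250 ng/mL) and ATP (1.25 mM) stimulation; lower signal means less secretion.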
HT1080 IDH1KD tx: toxicity to HT-1080 IDH1 knockdown cells (counter line) | HT-1080 IDH1 knockdown viability, ATP luminescence, 48 h | Potency, µM (series often up to 46.1 µM), usual class: cytotoxic | hit rate 2% among 360,000
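In this qHTS, HT-1080 cells depleted of IDH1 are exposed for 48 h at 37 °C to compound titrations. Toxicity is scored from CellTiter-Glo luminescence, with DMSO as full viability and medium alone as none.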
DT40 TDP1 no CPT: qHTS for Inhibitors of human tyrosyl-DNA phosphodiesterase 1 (TDP1): qHTS in cells in absence of CPT; Potency, µM (doses to about 46.2 µM), hits mostly inhibitors; AID 686978, 2013; hit rate 15% among 420,000; DT40 Tdp1-/- hTDP1 cells, no CPT, ATP luminescence, 48 h; also: nearly all actives have a fitted effect of over 55% in size
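Cells were dispensed at 400 per well, compounds added by pin tool, plates incubated ≥48 hr at 37 °C, then CellTiter-Glo added for 30 min at room temperature before luminescence reading. Line: DT40 Tdp1-/- complemented with hTDP1; camptothecin omitted.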
TDP1 cell CPT: DT40-hTDP1 cell growth loss with CPT. chicken DT40 Tdp1-/-;hTDP1 cells + 20 nM CPT, ATP luminescence, 48 h. Potency, µM (titrated, usually from 46.2 µM), usual class: inhibitors. hit rate 12% among 420,000; also: nearly all actives have a fitted effect of over 55% in size
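Chicken DT40 Tdp1-/- cells complemented with human TDP1, 400 cells/well, exposed to compounds plus 20 nM camptothecin for at least 48 h at 37 C; viability read as ATP content by CellTiter-Glo luminescence.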
Numbers stand for hits. Unless noted, calls follow the shape of the dose curve; as a rule, active = well fitted curve in the direction sought with a large enough effect; inconclusive = small, poorly fitted or top-dose-only effect, or another doubt; inactive = no such curve, though single readings can be large; an effect the other way counts as inactive or inconclusive.

Results for COc1ccc(C2CC(c3ccccc3)=NN2c2ccc(S(N)(=O)=O)cc2)cc1 (stereo unspecified) ?
HT1080NT lethal: inconclusive; IL-1B inflam inh: inconclusive; HT1080 IDH1KD tx: inconclusive; DT40 TDP1 no CPT: inconclusive; TDP1 cell CPT: inactive

What do the screens show for `Cc1cc(F)ccc1S(=O)(=O)NCC(c1ccc2c(c1)OCO2)N1CCOCC1` (stereo unspecified)?
HT1080NT lethal: inactive; IL-1B inflam inh: inactive; HT1080 IDH1KD tx: inactive; DT40 TDP1 no CPT: inactive; TDP1 cell CPT: inactive

How did O=C(c1ccc(Cl)cc1)c1c[nH]c(C(=O)NNc2ccccc2)c1 do in these assays?
HT1080NT lethal: inconclusive; IL-1B inflam inh: inactive; HT1080 IDH1KD tx: 5.17µM; DT40 TDP1 no CPT: inactive; TDP1 cell CPT: inactive

What do the screens show for `CCn1c(CN2CCN(c3cccc(Cl)c3)CC2)nc2c1c(=O)[nH]c(=O)n2C`?
DT40 TDP1 no CPT: 18.4µM; TDP1 cell CPT: inconclusive

How did Cc1cc(C(=O)NNc2ccc(Cl)cc2)no1 do in these assays?
HT1080NT lethal: 2.31µM; IL-1B inflam inh: inactive; HT1080 IDH1KD tx: 2.59µM; DT40 TDP1 no CPT: inconclusive; TDP1 cell CPT: inactive

How did CCCNC(=O)C1CCC(Cn2c(=O)c3sccc3n(CC(=O)NCc3ccccc3)c2=O)CC1 (stereo unspecified) do in these assays?
DT40 TDP1 no CPT: inactive; TDP1 cell CPT: inactive

What do the screens show for `CCC(c1nnnn1-c1ccc2c(c1)OCCO2)N1CCc2ccccc2C1` (stereo unspecified)?
HT1080NT lethal: inactive; IL-1B inflam inh: inactive; HT1080 IDH1KD tx: inactive; DT40 TDP1 no CPT: inconclusive; TDP1 cell CPT: inconclusive

What do the screens show for `Cc1ccc(Nc2nc(CSc3nnc(-c4ccccc4C)n3C)cs2)cc1`?
HT1080NT lethal: inactive; IL-1B inflam inh: inconclusive; HT1080 IDH1KD tx: inactive; DT40 TDP1 no CPT: inconclusive; TDP1 cell CPT: inconclusive

How did CCc1ccc2c(c1)c(=O)c(C(=O)c1ccccc1)cn2CC(=O)Nc1ccc(C)c(Cl)c1 do in these assays?
DT40 TDP1 no CPT: 12µM; TDP1 cell CPT: 21µM

Results for CN(C)c1ccc(/C=N/NC(N)=S)cc1[N+](=O)[O-] ?
HT1080NT lethal: inactive; IL-1B inflam inh: inactive; HT1080 IDH1KD tx: inactive; DT40 TDP1 no CPT: inconclusive; TDP1 cell CPT: inactive

What do the screens show for `COc1ccc(Cn2c(=O)c3oc4ccccc4c3n(CC(=O)Nc3cc(C)cc(C)c3)c2=O)cc1`?
DT40 TDP1 no CPT: inactive; TDP1 cell CPT: inactive

How did C=CC[C@H](CC(=O)N(CCO)Cc1ccccc1)C(=O)NCCOC(=O)[C@@H](CC=C)Cc1ccc(F)cc1 do in these assays?
HT1080NT lethal: inactive; IL-1B inflam inh: inactive; HT1080 IDH1KD tx: inactive; DT40 TDP1 no CPT: inconclusive; TDP1 cell CPT: inconclusive

Results for O=C(/C=C/c1ccc(Br)o1)NCCCN1CCOCC1 ?
HT1080NT lethal: inactive; IL-1B inflam inh: inactive; HT1080 IDH1KD tx: inactive; DT40 TDP1 no CPT: inconclusive; TDP1 cell CPT: inactive

How did NC(=S)N/N=C\c1c(OCc2ccccc2Cl)ccc2ccccc12 do in these assays?
HT1080NT lethal: inactive; IL-1B inflam inh: inactive; HT1080 IDH1KD tx: inactive; DT40 TDP1 no CPT: inconclusive; TDP1 cell CPT: 6.5µM

What do the screens show for `CN(C)c1nc(Cl)nc(NCCOc2ccccc2)n1`?
HT1080NT lethal: inactive; IL-1B inflam inh: inactive; HT1080 IDH1KD tx: inactive; DT40 TDP1 no CPT: inactive; TDP1 cell CPT: inactive

How did C=CCn1c(=O)c2ccccc2n2c(SCC(C)=O)nnc12 do in these assays?
HT1080NT lethal: inactive; IL-1B inflam inh: inactive; HT1080 IDH1KD tx: inactive; DT40 TDP1 no CPT: inactive; TDP1 cell CPT: inactive

What do the screens show for `O=C(CCc1ccccc1)NCc1ccccn1`?
HT1080NT lethal: inactive; IL-1B inflam inh: inactive; HT1080 IDH1KD tx: inactive; DT40 TDP1 no CPT: inactive; TDP1 cell CPT: inactive

Results for Cc1ccc(C)c(C(=O)OCC(=O)Nc2cccc(S(=O)(=O)NC3=NCCCCC3)c2)c1 ?
HT1080NT lethal: inactive; IL-1B inflam inh: -69; HT1080 IDH1KD tx: inactive; DT40 TDP1 no CPT: inconclusive; TDP1 cell CPT: inconclusive
